In PubChem BioAssay:
Inconclusive results are not listed. Active and inactive are the calls of the source.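 How the source made its calls, unless noted: active means normalized viability below 100% at a tested concentration; inactive means the rest.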

How the values were obtained:
[1] = viability loss in pontine glioma line – cell-based, SU-DIPG-XIII, MIPE4.0, CellTiter-Glo, qHTS, dose response (AID 1347061; cut-off not given, nearly all actives have AC50 up to about 37 µM;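 further: cells exposed to compound for 48 hours before readout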); details: CellTiter-Glo ATP luminescence
[2] = viability loss in pontine glioma line – cell-based, SU-DIPG-XXV, MIPE5.0, CellTiter-Glo, qHTS, dose response (AID 1347065; cut-off not given, nearly all actives have AC50 up to about 26 µM;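 further: cells exposed to compound for 48 hours before ATP readout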); details: CellTiter-Glo ATP luminescence
[3] = growth inhibition of DIPG cells – cell-based, MIPE4.0 library, CellTiter-Glo luminescence, qHTS (AID 1347066; cut-off not given, nearly all actives have AC50 up to about 30 µM;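 further: cells exposed to compound for 48 hours before readout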); details: SU-DIPG-VI viability, CellTiter-Glo ATP luminescence
[4] = growth inhibition of DIPG cells – cell-based, MIPE5.0 library, qHTS (AID 1347068; cut-off not given, nearly all actives have IC50 up to about 30 µM); details: SU-DIPG-XXV viability
[5] = viability loss with induced miR-34 in A549 – imaging, A549 dox-inducible miR-34, nuclei and caspase counts, primary screen (AID 1347080;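 active means compounds whose cell count with miR-34 switched on is under 0.7 times the count with it off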); details: A549 miR-34 inducible, Hoechst nuclei count, 48 h
[6] = MELAS cybrid and Rieske KO viability enhancers – cell-based, MELAS cybrids, Rieske KO mouse fibroblasts, CellTiter-Glo, primary screen (AID 1508586;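 active means mean z-score across replicates of 1.96 or higher in either the MELAS or the Rieske mutant cell line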;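 further: z relative to plate mean and SD of compound and empty wells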); details: low glucose
[7] = viability loss in pontine glioma line – cell-based, SU-DIPG-IV, MIPE4.0, CellTiter-Glo, qHTS, dose response (AID 1347063; cut-off not given, nearly all actives have AC50 up to about 30 µM;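 further: compound exposure lasted 48 hours before the viability readout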); details: CellTiter-Glo ATP luminescence
[8] = viability loss in pontine glioma line – cell-based, JHH-DIPG-1, MIPE4.0, CellTiter-Glo, qHTS, dose response (AID 1347062; cut-off not given, nearly all actives have AC50 up to about 27 µM); details: JHH-DIPG-1 viability, CellTiter-Glo ATP luminescence
[9] = JHH-DIPG-1 glioma cell viability, MIPE5.0 library, CellTiter-Glo luminescence, qHTS (AID 1347067; cut-off not given, nearly all actives have AC50 up to about 26 µM;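 further: cells exposed to compound for 48 hours before readout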); details: JHH-DIPG-1 glioma viability, CellTiter-Glo ATP luminescence
[10] = compounds altering HSF1 focus formation in cells – imaging, Selleck Cancer Library (AID 1347162; in the data active means plate-normalised HSF1 focus index below about 0.46); details: human cells, HSF1 nuclear foci imaging, at 10 µM; SSMD: measured here: HSF1 foci SSMD mean; cell count: measured here: cell number; plate-normalised HSF1 focus index: stronger effect = lower value
[11] = drug combination growth inhibition, ovarian cancer – cell-based, oncology-focused library, rucaparib conditional, profiling panel (AID 1508598); details: patient-derived ovarian cancer cells, CellTiter-Glo viability, 144 h, stronger effect = lower value
[12] = viability loss in pontine glioma line – cell-based, SU-DIPG-XIII, MIPE5.0, CellTiter-Glo, qHTS, dose response (AID 1347064; cut-off not given, nearly all actives have AC50 up to about 23 µM); details: CellTiter-Glo ATP luminescence
[13] = stronger effect = lower value, cell number ratio, induced over uninduced
[14] = measured here: relative caspase fold change +Dox/-Dox
[15] = measured here: total cells with miR-34 induction, stronger effect = lower value
[16] = measured here: total cells without miR-34 induction
[17] = MELAS cybrid survival, CellTiter-Glo 48 h, stronger effect = higher value
[18] = Rieske KO mouse fibroblast survival, CellTiter-Glo 72 h

CCOC(=O)c1c(CSc2ccccc2)n(C)c2cc(Br)c(O)c(CN(C)C)c12
6850: cell count [5, 16]
inactive: outcome [1] | outcome [3] | outcome [4] | fold change [5, 13] 0.89 | z-score [6, 17] -0.35
-0.358: z-score [6, 18]
0.958: fold change [5, 14]
active: AC50 [2] 20.9 µM
6100: cell count [5, 15]

CC(=O)O[C@@]12CO[C@@H]1C[C@H](O)[C@@]1(C)C(=O)[C@H](O)C3=C(C)[C@@H](OC(=O)C(O)[C@@H](NC(=O)OC(C)(C)C)c4ccccc4)C[C@@](O)([C@@H](OC(=O)c4ccccc4)[C@H]21)C3(C)C (some centres not stated)
inactive: outcome [1] | outcome [7] | outcome [3]

C=C1[C@H](n2cnc3c(=O)[nH]c(N)nc32)C[C@H](O)[C@H]1CO
inactive: outcome [1] | outcome [3]

Cc1coc2c1C(=O)C(=O)c1c-2ccc2c(C)cccc12
7470: cell count [5, 15]
1.93: fold change [5, 14]
inactive: outcome [1] | outcome [8] | fold change [5, 13] 0.847 | z-score [6, 17] -0.324
-1: z-score [6, 18]
8830: cell count [5, 16]

C[C@H](NC(=O)Cc1cc(F)cc(F)c1)C(=O)N[C@@H]1C(=O)N(C)c2ccccc2-c2ccccc21
-0.743: SSMD [10]
5760: cell count [10]
inactive: outcome [2] | outcome [3] | outcome [9] | outcome [4] | plate-normalised HSF1 focus index [10] 0.981 | viability ([11]; at 0.000305 µM, OCI-C5x cells, with rucaparib 10 µM, 100% = cells with rucaparib alone) 117% | viability ([11]; at 0.000305 µM, OCI-C5x cells, without rucaparib) 120% | viability ([11]; at 0.00122 µM, OCI-C5x cells, with rucaparib 10 µM, 100% = cells with rucaparib alone) 121% | viability ([11]; at 0.00122 µM, OCI-C5x cells, without rucaparib) 124% | viability ([11]; at 0.00122 µM, OCI-P5x cells, without rucaparib) 102% | viability ([11]; at 0.00488 µM, OCI-C5x cells, with rucaparib 10 µM, 100% = cells with rucaparib alone) 118% | viability ([11]; at 0.00488 µM, OCI-C5x cells, without rucaparib) 127% | viability ([11]; at 0.00488 µM, OCI-P5x cells, without rucaparib) 102% | viability ([11]; at 0.0195 µM, OCI-C5x cells, with rucaparib 10 µM, 100% = cells with rucaparib alone) 122% | viability ([11]; at 0.0195 µM, OCI-C5x cells, without rucaparib) 129% | viability ([11]; at 0.0195 µM, OCI-P5x cells, with rucaparib 20 µM, 100% = cells with rucaparib alone) 101% | viability ([11]; at 0.0781 µM, OCI-C5x cells, with rucaparib 10 µM, 100% = cells with rucaparib alone) 122% | viability ([11]; at 0.0781 µM, OCI-C5x cells, without rucaparib) 132% | viability ([11]; at 0.0781 µM, OCI-P5x cells, without rucaparib) 104% | viability ([11]; at 0.313 µM, OCI-C5x cells, with rucaparib 10 µM, 100% = cells with rucaparib alone) 131% | viability ([11]; at 0.313 µM, OCI-C5x cells, without rucaparib) 145% | viability ([11]; at 1.25 µM, OCI-C5x cells, with rucaparib 10 µM, 100% = cells with rucaparib alone) 142% | viability ([11]; at 1.25 µM, OCI-C5x cells, without rucaparib) 144% | viability ([11]; at 5 µM, OCI-C5x cells, with rucaparib 10 µM, 100% = cells with rucaparib alone) 146% | viability ([11]; at 5 µM, OCI-C5x cells, without rucaparib) 141%
active: AC50 [1] 18.7 µM | viability ([11]; at 0.000305 µM, OCI-P5x cells, with rucaparib 20 µM, 100% = cells with rucaparib alone) 94.9% | viability ([11]; at 0.000305 µM, OCI-P5x cells, without rucaparib) 97.1% | viability ([11]; at 0.00122 µM, OCI-P5x cells, with rucaparib 20 µM, 100% = cells with rucaparib alone) 93.1% | viability ([11]; at 0.00488 µM, OCI-P5x cells, with rucaparib 20 µM, 100% = cells with rucaparib alone) 90.9% | viability ([11]; at 0.0195 µM, OCI-P5x cells, without rucaparib) 97.6% | viability ([11]; at 0.0781 µM, OCI-P5x cells, with rucaparib 20 µM, 100% = cells with rucaparib alone) 96.3% | viability ([11]; at 0.313 µM, OCI-P5x cells, with rucaparib 20 µM, 100% = cells with rucaparib alone) 90.1% | viability ([11]; at 0.313 µM, OCI-P5x cells, without rucaparib) 99.7% | viability ([11]; at 1.25 µM, OCI-P5x cells, with rucaparib 20 µM, 100% = cells with rucaparib alone) 97.9% | viability ([11]; at 1.25 µM, OCI-P5x cells, without rucaparib) 99% | viability ([11]; at 5 µM, OCI-P5x cells, with rucaparib 20 µM, 100% = cells with rucaparib alone) 87.4% | viability ([11]; at 5 µM, OCI-P5x cells, without rucaparib) 90.3%

CCOC(=O)C1=C(C)NC2=C(C(=O)CC(C)(C)C2)C1c1ccc(-c2ccccc2)cc1 (configuration not stated)
inactive: outcome [1] | outcome [4]
active: AC50 [7] 14.8 µM | AC50 [2] 23.5 µM

CS(=O)(=O)N(Cc1ccco1)CC(O)Cn1c2ccccc2c2ccccc21 (configuration not stated)
inactive: outcome [1] | outcome [12] | outcome [2] | outcome [3] | outcome [9] | outcome [4]

CC(C)CN(C[C@@H](O)[C@H](Cc1ccccc1)NC(=O)O[C@H]1CCOC1)S(=O)(=O)c1ccc(N)cc1
10200: cell count [5, 16]
1.32: fold change [5, 14]
8920: cell count [5, 15]
inactive: outcome [1] | outcome [8] | outcome [3] | fold change [5, 13] 0.871 | z-score [6, 17] -0.00484
-0.0373: z-score [6, 18]
